PubChem BioAssay AID743279 (National Center for Advancing Translational Sciences (NCATS), 2014)
Hit rate of the full screen: of about 360,000 compounds, about 17,000 (4.7%) were called active. Another 5% or so got no clear call; they are omitted. The sample holds actives, similar compounds and a random draw of the others, so the mix is not that of the screen. Unmarked numbers belong to inactive results. No stated cut-off is given here; in the data, active means activity change below about -50%; inconclusive means mostly about -30% to -49%; inactive means weaker than that.

assay: qHTS for Inhibitors of Inflammasome Signaling: IL-1-beta AlphaLISA Primary Screen; conditions: THP-1 LPS/ATP IL-1B secretion, 16 h; at 57.5 µM, active compounds read low
Procedure, shortened: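 Secreted IL-1B measured by AlphaLISA bead assay after 16 h compound exposure of THP-1 cells; compounds (final up to 57.5 uM) added 1 h before LPS (250 ng/mL) and ATP (1.25 mM) stimulation; lower signal means less secretion.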
On the % scale 0 is the no-effect control and ±100 the full control effect.

SMILES	activity change
CN(c1ccccc1)c1nc(N)c([N+](=O)[O-])c(NCc2ccco2)n1	-23.7%
C/C(=C\C(=O)c1ccccc1)Nc1cccc(O)c1	-52.1% (active)
CS(=O)(=O)N(CC(=O)N1CCN(Cc2ccccc2)CC1)c1ccc2c(c1)OCCO2	-2.68%
COc1ccc(S(=O)(=O)NC(=O)C2(C)CCN2C(=O)c2ccccc2CCc2ccccc2)cc1 (centres undefined)	22.1%
N/C(Cc1ccc([N+](=O)[O-])cc1)=N\OC(=O)COc1ccc2ccccc2c1	-59.9% (active)
COc1cc(CCN=Cc2ccccc2O)c([N+](=O)[O-])cc1OC	13.4%
Cc1c(NC(=O)CSc2cccc3cccnc23)c(=O)n(-c2ccccc2)n1C	-96.5% (active)
Cc1cc(NC(=O)CCC(=O)N(CC(=O)NC2CCCC2)c2ccc(F)cc2)no1	8.19%
COc1ccccc1N1CCN(/N=C\C(Br)=C\c2ccccc2)CC1	-66.9% (active)
COc1ccc(OC)c(C(=O)NC(CC(N)=O)c2ccc(N3CCC(N4CCCCC4)CC3)c([N+](=O)[O-])c2)c1 (centres undefined)	13.4%
COC(=O)[C@H](CCSC)NC(=O)Nc1ccc(OC)cc1	16.7%
CCCCn1c(SCC(=O)NCC2CCCO2)nc2ccc(N3CCOCC3)cc2c1=O (centres undefined)	-7.71%
CCc1nc(C)ccc1OCC(=O)N(CC)CC	6.9%
O=C(NCc1ccco1)c1cccc(-c2ccc3nncn3c2)c1	0%
CCCC(=O)N1CCC1(C)C(=O)Nc1ccc(-n2cncn2)cc1 (centres undefined)	0.196%
COc1ccccc1Oc1ccc(S(=O)(=O)Nc2cccnc2)cc1	-2.24%
Cc1ccnc(-n2sc3ccccc3c2=O)n1	-95.9% (active)
COc1cccc(NC(=O)CN(C)C(=O)CSC(=S)N2CCCC2)c1	6.49%
C/C(=N\OCC(=O)O)c1ccc(Cl)cc1	0%
COc1cccc2c(=O)n(CC(=O)N3CCCCCC3)ccc12	-3.57%
CCOC(=O)NC(=O)/C(C#N)=C\c1ccccc1	3.54%
O=S(=O)(c1cccc(C(F)(F)F)c1)N1c2ccccc2-n2cccc2C1c1cccnc1 (centres undefined)	41.9%
Cc1nn(-c2ccccc2)c(C)c1/C=C/C(=O)OC(C)C(N)=O (centres undefined)	9.76%

SMILES	activity change
O=C(Nc1ccc(Cl)cc1)N1CCc2[nH]c3ccccc3c2C1	-18.5%
c1ccc(-c2cc3c(NCC4COc5ccccc5O4)ncnc3s2)cc1 (centres undefined)	-59.2% (active)
CCC(O)C1CCN(Cc2cn(-c3ccc(OC)cc3)nc2-c2cccc(F)c2)CC1 (centres undefined)	-60.7% (active)
NC(N)=N/N=C/c1ccc(OCc2ccc(Cl)cc2Cl)cc1	-97.9% (active)
CC1=C[C@H]2Cc3cc(C)cc(C)c3S(=O)(=O)[C@@H]2C=C1	-1.95%
CCn1c2ccccc2c2cc(NC(=O)C/C(C)=N/NC(=O)c3ccccc3N)ccc21	25.4%
COc1ccc(NC(=O)C(Br)C(C)C)cc1 (centres undefined)	-18.5%
O=C(OCc1ccccc1)N1CCC2CC1c1ccc(-c3ccc4c(c3)OCO4)cc12 (centres undefined)	20%
O=C(NCc1cccnc1)c1cc(C2CCCCN2C(=O)CCc2ccccc2)on1 (centres undefined)	19.3%
C[C@H]1CN(c2ccc(Br)cc2)C(=O)[C@@H]1CC(=O)Nc1ccc(Br)cc1	3.7%
COc1ccc(-c2nnc(SC(=O)N3c4ccccc4Sc4ccccc43)o2)cc1	-101% (active)
CCCCc1ccc(NC(=O)NCc2cccnc2)cc1	-8.19%
OCC1(Cc2ccccc2C(F)(F)F)CCN(Cc2ccncc2)CC1	21.9%
CCCCOC(=O)NCN1C(=O)C2C3C=CC(C3)C2C1=O (centres undefined)	26.4%
CC(=O)NCc1ccc(-c2csc(NC(=O)CCCc3nc4ccccc4c(=O)[nH]3)n2)cc1	-3.36%
CC1(C2CC2)NC(=O)N(CC(=O)N2CCN(c3ccccc3F)CC2)C1=O (centres undefined)	-14.2%
Cc1ccc(-c2ccc(CN3C(C(C)C)C(=O)N(Cc4cn(CCC5OCCCO5)nn4)CCS3(=O)=O)cc2)cc1 (centres undefined)	13%
COc1ccc(NS(=O)(=O)c2ccc(N3CCOCC3)c(NC(=O)/C=C/C(=O)O)c2)cc1	12.3%
COc1ccc(NC(=O)N(C)C[C@H]2Oc3ncc(C#C[C@@H](C)O)cc3C(=O)N([C@H](C)CO)C[C@H]2C)cc1	-13.1%
NNC(=O)COc1ccc(C2SCCS2)cc1	15.3%
COC(=O)N(C)C[C@@H]1OCc2cnnn2CCCC(=O)N([C@@H](C)CO)C[C@@H]1C	1.38%
CC(=O)Nc1ccc(S(=O)(=O)NC(C)C(=O)OCCOc2ccc(F)cc2)cc1 (centres undefined)	-84.9% (active)
CC(=C/c1ccccc1)/C=N/NC(=O)c1cc(C)oc1C	-1.83%

SMILES	activity change
O=C1CCC(=O)N1CCC(=O)N(C(=O)NC1CCCCC1)C1CCCCC1	-5.97%
C/C(=N\Nc1nc2ccccc2[nH]1)c1cccs1	-66.3% (active)
Cc1cc(Cl)ccc1OCCCC(=O)NCc1ccncc1	-6.96%
COc1cccc(CNS(=O)(=O)c2ccc3c(c2)N(C(C)=O)CCS3)c1	-9.03%
CC(=O)c1c(C)[nH]c(C(=O)OCC(=O)Nc2c(C)n(C)n(-c3ccccc3)c2=O)c1C	30.6%
COc1ccc(CCNC(=O)Nc2ccc3c(c2)c(=O)n(C)n3C)cc1OC	-16.8%
CN1CCN(CCCNC(=O)c2ccc(/C=C3\Oc4ccccc4N(Cc4ccc(Cl)cc4)C3=O)cc2)CC1	-78% (active)
CC(=O)Nc1ccc(NC(=O)C(C)OC(=O)c2ccccc2C(=O)c2ccc(Cl)c([N+](=O)[O-])c2)cc1 (centres undefined)	-108% (active)
CS/C(=C\[N+](=O)[O-])Nc1ccc(C)cc1	-131% (active)
COc1ccc(S(=O)(=O)N(C)C)cc1NC(=O)COC(=O)c1n[nH]c2ccccc12	-8.2%
COc1cc(C(O)c2nc(-c3cnn(C)c3)cs2)ccc1F (centres undefined)	25.9%
Cn1c(=O)[nH]c2c(c(C(=O)O)nn2C)c1=O	-10.6%
COc1ccccc1NC(=O)C(C)OC(=O)CC1CCCC1 (centres undefined)	23.8%
C/C(=N\Nc1ccccc1)c1cccs1	40.5%
CC1(C(=O)NS(=O)(=O)c2ccccc2Cl)CCN1C(=O)c1cccc(F)c1 (centres undefined)	22.3%
C#Cc1cc(N2CCN(C(=O)c3ccoc3)CC2)n2nc(-c3cccc(Cl)c3)cc2n1	-109% (active)
O=C(C[C@H]1C[C@H]2c3cc(NS(=O)(=O)c4ccc(F)cc4)ccc3O[C@H]2[C@H](CO)O1)NCc1cc(F)ccc1F	9.17%
OC(COc1ccccc1)CN1CCN(c2cccc(Cl)c2)CC1 (centres undefined)	14.3%
CCCCCc1ccc(-c2ccc(C(=O)O)cc2)nc1	46.9%
Cc1nc(C(F)(F)F)ccc1C(=O)N1CCC1(C)C(=O)NS(=O)(=O)c1ccccc1Cl (centres undefined)	27.9%
CCOc1ccc(S(=O)(=O)Nc2nccs2)cc1	-1.81%
Cc1cc(Br)cn2c(Cc3ccccc3C(F)(F)F)c(-c3ccc(Cl)cc3)nc12	25.9%
Cc1cc(C)nc(NNC2=CC(=O)CC(C)(C)C2)n1	31.9%

SMILES	activity change
Cn1nc(C(F)(F)F)c(C(=O)Nc2cccc(C(F)(F)F)c2)c1SCc1ccc(Cl)cc1	-81.8% (active)
COc1ccc(-c2cc3c(c4c2ccn4C)C2CCC3C2)cn1 (centres undefined)	0%
O=C1NC(Cc2ccccc2)c2nc3ccc(Br)cc3c(=O)n2-c2cc3ccccc3cc21 (centres undefined)	-12%
O=C(CCN1C(=O)c2ccccc2C1=O)NCCN1CCOCC1	-5.01%
CCOC(=O)c1c(NC(=O)c2ccc(S(=O)(=O)N(C)CC3CCCO3)cc2)sc2c1CC(C)(C)NC2(C)C (centres undefined)	-16.8%
CC(C)(C)CC(C)(C)NCC(O)COCCOc1ccc(Br)cc1 (centres undefined)	-99.4% (active)
CNc1cc(-c2c(OC)cccc2OC)ncn1	22.1%
CCN1CN(Cc2ccccc2)CNC1=S	0.299%
NC(=O)c1ncn([C@@H]2O[C@H](CNCc3cnc(N4CCOCC4)s3)[C@@H](O)[C@H]2O)n1	17.3%
CN1CCN(S(=O)(=O)c2cccc(C(=O)Nc3cccc(S(N)(=O)=O)c3)c2)CC1	6.7%
COc1ccc(Cl)cc1N(CC(=O)N/N=C/c1ccc(OCC(N)=O)cc1)S(C)(=O)=O	34.5%
CC(=O)NC(CC(=O)Nc1nc(-c2ccccc2)c(C(C)=O)s1)c1ccccc1 (centres undefined)	-10.6%
C#CCOc1ccc(/C=C2/C(=O)ON=C2C)cc1OCC	-87.9% (active)
CN(C)C(=O)CCc1ccc2c3c([nH]c2c1)[C@]1(C)[C@@H](C(=O)N2CCCCC2)C[C@H](CC(=O)NCCC2=CCCCC2)C(=O)N1CC3	-30%
CCCNC(=O)C1(C)CCN(C(=O)c2ccccc2OC(F)(F)F)C1 (centres undefined)	15.8%
Cc1sc2nc(-c3ccccc3F)oc(=O)c2c1C	43.9%
CC(=O)Oc1ccc(OC(C)=O)c2c1C1C=CC2CC1	-13.5%
CS(=O)(=O)N(CC(=O)N1CCCCCC1)c1cccc(Cl)c1Cl	-9.4%
COc1ccc(CN2C(=O)C(CC(=O)NCCCCc3ccccc3)CC(C(=O)N3CCOCC3)=C2C)cc1 (centres undefined)	-11%
O=C(c1cc(COc2ccc(F)cc2F)on1)N1CCOCC1	4.05%
